Hits are enriched below; roughly 19% of the tested compounds scored in any of these assays.
IL1B secr inh: blocks inflammasome-driven IL-1 beta release. THP-1 LPS/ATP IL-1B secretion, AlphaLISA, 16 h; active compounds read low. actives 4.7% (n = 360,000). activity change, % at 57.5 µM. AID 743279; in the data active = activity change below about -50%; inconclusive = mostly about -30% to -49%; note: % is set by controls: 0 for no effect and ±100 for the full control effect
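Secreted IL-1B measured by AlphaLISA bead assay after 16 h compound exposure of THP-1 cells; compounds (final up to 57.5 uM) added 1 h before LPS (250 ng/mL) and ATP (1.25 mM) stimulation; lower signal means less secretion.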
HepG2 viability: kills HepG2 cells in TGF-b inhibitor counter-screen. actives 0.76% (n = 410,000). AID 588856. Potency, µM (titrated, usually from 46.1 µM), without a hit: at the top dose activity change, negative = cytotoxicity, actives largely listed as cytotoxic. HepG2 CAGA-GFP viability, ATP luminescence, 18 h; note: potency is the fitted concentration of half-maximal effect
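CellTiter-Glo luminescence gave cytotoxicity after 18 hours at 37 degrees C. The cells were HepG2 CAGA-GFP in 1% FBS DMEM, stimulated with 500 pg/mL TGF-beta after compound addition. %Activity was normalised to no-cell wells (complete cell-killing) and DMSO (no toxicity), and curves were fitted and classified.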
TDP1 cell CPT: DT40-hTDP1 cell growth loss with CPT; Potency, µM (top dose mostly 46.2 µM), for the others: top-dose activity change, negative = growth inhibition, usual class: inhibitors; chicken DT40 Tdp1-/-;hTDP1 cells + 20 nM CPT, ATP luminescence, 48 h; AID 686979; actives 12% (n = 420,000); note: potency is the fitted concentration of half-maximal effect; % is set by controls: 0 for no effect and ±100 for the full control effect; nearly all actives have a fitted effect of over 55% in size
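Chicken DT40 Tdp1-/- cells stably complemented with human TDP1 were seeded at 400 cells/well in medium containing 20 nM camptothecin, exposed to pin-transferred compounds, and grown at 37 °C for at least 48 hr. Viability was read as ATP luminescence.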
TGFb SMAD3 inh: TGF-b pathway inhibition; HepG2 CAGA-GFP TGF-b/SMAD3 reporter, GFP fluorescence, 18 h; TGF-beta stimulated, 500 pg/mL final; Potency, µM (top dose mostly 46.1 µM), without a hit: at the top dose activity, negative = inhibition, hits mostly inhibitors; actives 1.2% (n = 410,000); note: potency is the fitted concentration of half-maximal effect; % is set by controls: 0 for no effect and ±100 for the full control effect; nearly all actives have a fitted effect of over 65% in size
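HEPG2 CAGA-GFP reporter cells (1000/well, DMEM with 1% FBS) received compounds, then recombinant TGF-beta at 500 pg/mL final for 18 hours at 37 degrees C. Per-cell GFP summed per well was normalised to unstimulated and stimulated DMSO controls before curve fitting.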
TDP1 cell noCPT: qHTS for Inhibitors of human tyrosyl-DNA phosphodiesterase 1 (TDP1): qHTS in cells in absence of CPT; Potency, µM (highest dose often 46.2 µM), for the others: at the highest dose activity change, negative = growth inhibition, actives largely listed as inhibitors; actives 15% (n = 420,000); DT40 Tdp1-/- hTDP1 cells, no CPT, ATP luminescence, 48 h; note: potency is the fitted concentration of half-maximal effect; % is set by controls: 0 for no effect and ±100 for the full control effect; nearly all actives have a fitted effect of over 55% in size
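Luminescent ATP content (CellTiter-Glo) served as the growth readout. Knockout chicken DT40 cells expressing human TDP1 were exposed to compounds without camptothecin for a minimum 48 hr at 37 °C.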
TDP1 inh: TDP1 (human) enzyme inhibition; actives 0.28% (n = 350,000); Potency, µM (highest dose often 130 µM), without a hit: at the top dose activity change, negative = inhibition, hits mostly inhibitors; Q9NUW8; recombinant TDP1, AlphaScreen DNA substrate cleavage; note: potency is the fitted concentration of half-maximal effect; % is set by controls: 0 for no effect and ±100 for the full control effect; nearly all actives have a fitted effect of over 40% in size
Target sequence (Q9NUW8 whole entry, looked up): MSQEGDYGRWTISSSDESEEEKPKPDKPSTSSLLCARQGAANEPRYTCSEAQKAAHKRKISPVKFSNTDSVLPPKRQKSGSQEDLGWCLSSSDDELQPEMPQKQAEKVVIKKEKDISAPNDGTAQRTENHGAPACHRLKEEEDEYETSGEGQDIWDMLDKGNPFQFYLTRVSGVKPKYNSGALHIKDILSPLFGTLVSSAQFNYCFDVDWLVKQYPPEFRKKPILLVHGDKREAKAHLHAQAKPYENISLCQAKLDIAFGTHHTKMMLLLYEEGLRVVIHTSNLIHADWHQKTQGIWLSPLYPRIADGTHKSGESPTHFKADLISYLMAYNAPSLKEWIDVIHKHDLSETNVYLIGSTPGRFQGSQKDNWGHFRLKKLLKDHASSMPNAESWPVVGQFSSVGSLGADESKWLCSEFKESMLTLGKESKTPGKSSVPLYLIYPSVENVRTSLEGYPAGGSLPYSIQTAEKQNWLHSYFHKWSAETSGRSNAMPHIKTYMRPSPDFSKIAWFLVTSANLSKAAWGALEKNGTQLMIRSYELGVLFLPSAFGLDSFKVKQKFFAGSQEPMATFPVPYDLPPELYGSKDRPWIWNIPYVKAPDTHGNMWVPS
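Recombinant E. coli-expressed Tdp1 (1 nM) preincubated with compound 15 min at RT, then 5'-biotin/3'-phosphotyrosine-FITC DNA substrate (15 nM) added for 5 min. AlphaScreen beads (10 ug/ml) added, 10 min RT; tyrosine-FITC cleavage read as signal loss.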
* = called active by the depositor; ? = inconclusive; / = no result shown; [ ] = dose if it differs, or a comment. Unless noted, calls come from the whole dose curve; as a rule, active = well fitted curve in the direction sought with a large enough effect; inconclusive = small, poorly fitted or top-dose-only effect, or another doubt; inactive = no such curve, though single readings can be large; an effect the other way counts as inactive or inconclusive.

SMILES	IL1B secr inh	HepG2 viability	TDP1 cell CPT	TGFb SMAD3 inh	TDP1 cell noCPT	TDP1 inh
COc1ccc2c(c1)C=C(CN1CCN(Cc3ccccc3C)C(CCO)C1)CO2 (configuration not stated)	?	-27%	-21%	-15%	?	/
CC(=O)N=c1sccn1CC(O)c1ccccc1 (configuration not stated)	26	2%	-29%	-1%	2%	/
O=C(Nc1nc(-c2ccccc2)cs1)c1ccco1	-59*	-23%	?	-24%	?	/
COc1ccc(NC(=O)N2CCCC3(CCN(C(=O)c4ccc(OC)cc4)CC3)C2)cc1	/	/	4%	/	-30%	/
COc1ccc(-n2ccc(-c3sc(NCc4cc(OC)c5c(c4)OCO5)nc3C)n2)cc1	/	/	-10%[9.04 µM]	/	?	/
NC(Cc1ccccc1)c1csc(NC(=O)c2cccc(OC(F)(F)F)c2)n1 (configuration not stated)	/	-111%	7.3µM*	?	7.3µM*	/
COc1cc2ccccc2cc1C(=O)Nc1ccccc1N1CCN(S(C)(=O)=O)CC1	-15	1%	21µM*	-1%	21µM*	4%
C[C@H](CO)N1C[C@H](C)[C@@H](CN(C)C(=O)Nc2ccc3c(c2)OCO3)Oc2c(NC(=O)Nc3ccccc3)cccc2C1=O	-17	-4%	?	-16%	?	3%
COc1ccc2c(c1)CCc1cnc(-n3ncc(C(=O)NCCCc4ccncc4)c3C)nc1-2	/	/	-2%[9.04 µM]	/	18µM*	/
C/C(=N\NC(=S)NC1CCCCC1)c1ccc(O)cc1	?	-12%	?	-10%	16µM*	8%
O=S(=O)(c1ccccc1Cl)N1CCN(c2nc(-c3ccccc3)nc3ccccc23)CC1	/	3%	-26%	-14%	?	0%
NC(Cc1ccc(F)cc1)c1csc(Nc2cc(Oc3ccccc3)ncn2)n1 (configuration not stated)	-75*	13µM*	?	?	?	/
CCN1CCN(c2cc(C)c3cc(NC(=O)c4cc(OC)c(OC)c(OC)c4)ccc3n2)CC1	/	-56%	?	-8%	?	4%
Cn1cnnc1SCC(=O)Nc1ccccc1	2	3%	13%	-2%	1%	-5%
O=C(C1CCN(c2ncnc3c2nc2n3CCCCC2)CC1)N1CCN(c2ccc(Cl)cc2)CC1	/	8%	10%	3%	-2%	6%
CCOC(=O)N1CCC(NC(=O)c2cnn3c2NC(c2ccco2)CC3C(F)(F)F)CC1 (configuration not stated)	12	-19%	?	3%	?	-3%
CCOc1ccc(NC(=O)COc2cccc3cccnc23)cc1S(=O)(=O)N1CCCC1	-27	-16%	?	6%	15µM*	/
CCC(=O)CC(NC(=O)OC)c1ccc(F)cc1 (configuration not stated)	/	/	/	/	/	8%[21 µM]
COC(=O)C1=C(C)NC(=O)NC1c1ccc(-c2ccccc2Cl)o1 (configuration not stated)	24	-58%	10µM*	?	16µM*	7%
Cc1ccc2nc(NC(=O)C3=NN(c4ccccc4)C(=O)CC3)sc2c1	-18	-15%	-10%	6%	-13%	0%
COc1ccc(Cl)cc1NC(=O)c1ccc2nc(Cc3ccccc3)oc2c1	/	-33%	?	-9%	?	-4%
COc1ccc(C(=O)CN2C(=O)N(c3cc(C)ccc3C)S(=O)(=O)c3ccccc32)cc1	/	-32%	-4%	-9%	-18%	-8%
